Molecules are shown by their SMILES. Where “and” joins values, the source holds several entries; their conditions need not be identical. Identical values can stand only once. Inconclusive results are not listed. Calls of active or inactive are those of the source. The call rests on the fitted dose curve; in most records, active means well fitted inhibition curve with a large enough effect; inconclusive means small, poorly fitted or top-dose-only effect; inactive means flat fitted curve, though single readings scatter.
On the % scale 0 is the no-effect control and ±100 the full control effect; potency means the concentration at half of the fitted maximal effect.

The subject of the assay is KB-3-1. Put plainly: Cytotoxic Profiling of Annotated Libraries Using Quantitative High-Throughput Screening (AID 1296008). Further: nearly all actives have a fitted effect of over 60% in size. To be noted: Five cell lines viability, CellTiter-Glo ATP luminescence, 48-72 h; max response: stronger effect = lower value. An outline of the steps: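 Cytotoxicity was measured as CellTiter-Glo ATP luminescence, read after 10 min at room temperature. Compound treatment of the cells lasted 48 or 72 hr at 37 degrees Celsius in a qHTS format.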
As for `O=C(O)[C@@H](O)[C@H](O)[C@H](O)[C@@H](O)C(=O)O` (tested in a mixture with another compound), the max response is -0.35% (inactive).
Consider `Cc1c(O)cc2c(c1C)O[C@](C)(CCC[C@H](C)CCC[C@H](C)CCCC(C)C)CC2`, for which the max response was -6.57% (inactive).
The same measure, in the same setting: under `O=S(O)CO` stands -16% (inactive); under `O=C(Nc1nnc(-c2ccc3c(c2)OCCO3)o1)C1CCCCC1`, 6.45% (inactive); under `O=C(CCCN1CCC(n2c(=S)[nH]c3ccccc32)CC1)c1ccc(F)cc1`, 8.28% (inactive).
On the same count and under the same terms, under `NCCCC(=O)O` stands 2.75% (inactive); under `CC(=O)O[C@H]1CC(C)(C)CC2[C@]13CO[C@@]21CCC2[C@@]4(C)CC[C@H](O[C@@H]5OC[C@H](O[C@@H]6O[C@H](CO)[C@@H](O)[C@H](O)[C@H]6O[C@@H]6OC[C@@H](O)[C@H](O)[C@H]6O)[C@H](O)[C@H]5O[C@@H]5O[C@H](CO)[C@@H](O)[C@H](O)[C@H]5O)[C@@](C)(CO)C4CC[C@@]2(C)[C@]1(C)C[C@H]3O` (stereo not given in full), 4.15% (inactive).
On the same count and under the same terms, under `CC(=O)N[C@@H](C=O)[C@H](O)[C@H](O)[C@@H](O)CO` stands 5.53% (inactive) and 4.97% (inactive).
As to `CS(=O)(=O)OCCCNCCCOS(C)(=O)=O`, the max response is -5.57% (inactive).
Same read-out and setting: the result for `CC1(S(=O)(=O)O)CC(=O)c2ccccc2C1=O` (stereo not given) reads 5.99% (inactive).
Same read-out and setting: the result for `COc1ccc(C2NC(=S)N3C(c4ccc(OC)c(OC)c4)NC(=S)N23)cc1OC` (stereo not given) reads -2.1% (inactive).
Consider `CCC(C)(OC(C)=O)C(=O)O[C@H]1[C@H](OC(C)=O)[C@]2(CO)[C@H](O)[C@H](O)[C@]3(C)C(=CCC4[C@@]5(C)CC[C@H](O[C@@H]6O[C@H](C(=O)O)[C@@H](O)[C@H](O[C@@H]7OC[C@H](O)[C@H](O[C@@H]8OC[C@H](O)[C@H](O)[C@H]8O)[C@H]7O)[C@H]6O[C@@H]6O[C@H](CO)[C@@H](O)[C@H](O)[C@H]6O)C(C)(C)C5CC[C@]43C)[C@@H]2CC1(C)C` (stereo not given in full), for which the max response is -16.4% (inactive).
Still for that read-out and setting: the result for `CCCCCCCCCCCCCCCC(=O)OC[C@H](O)[C@H]1OC(=O)C(O)=C1O` reads -14.1% (inactive); that for `CCCCCCCC(=O)CC[C@@H]1[C@@H](C/C=C\CCCC(=O)OC(C)C)[C@@H](O)C[C@H]1O`, 7.18% (inactive).
`CC(C)(O)C1Cc2c(ccc(C(=O)CCc3ccccc3)c2O)O1` (stereo not given): the max response was -17.9% (inactive).
For `N[C@@H](C(=O)N[C@H]1C(=O)N2C(C(=O)O)=C(Cl)CC[C@H]12)c1ccccc1`, the max response is -8.22% (inactive).
Same read-out and setting: under `CCCCCCCCCCCCCCCCCC(=O)OCCO` stands -9.35% (inactive); under `CC1=C(C(=O)OCCN(Cc2ccccc2)c2ccccc2)C(c2cccc([N+](=O)[O-])c2)C(P2(=O)OCC(C)(C)CO2)=C(C)N1` (stereo not given), 26.8% (inactive); under `O=C[C@H](O)[C@@H](O)[C@H](O[C@H]1O[C@H](CO)[C@@H](O[C@H]2O[C@H](CO)[C@@H](O)[C@H](O)[C@H]2O)[C@H](O)[C@H]1O)[C@H](O)CO`, -9.17% (inactive).
Still for that read-out and setting: under `COc1cc(C[C@@H]2NCCc3cc(O)c(O)cc32)cc(OC)c1OC` stands -8.11% (inactive); under `COCC1=C(C(=O)OC(C)OC(=O)OC(C)C)N2C(=O)[C@@H](NC(=O)/C(=N\OC)c3csc(N)n3)[C@H]2SC1` (stereo not given in full), -19.8% (inactive) and -4.94% (inactive); under `COc1ccc(CCNCC(O)COc2cccc(C)c2)cc1OC` (stereo not given), -6.7% (inactive).
Still for that read-out and setting: under `CCOC(=O)Nc1ccc2c(c1)N(C(=O)CN(C)C)c1ccccc1CC2` stands -13.4% (inactive).
Turning to `CN1CCN(C2=Nc3ccccc3Cc3ccccc32)CC1`, the max response is 2.98% (inactive).
On the same count and under the same terms, under `CO[C@@H]1[C@@H](O[C@@H]2O[C@H](C)[C@@H](O[C@H]3C[C@@](C)(O)[C@@H](OC(=O)CC(C)C)[C@H](C)O3)[C@H](N(C)C)[C@H]2O)[C@@H](CC=O)C[C@@H](C)[C@@H](O)/C=C/C=C/C[C@@H](C)OC(=O)C[C@H]1O` stands -0.235% (inactive); under `O.O=C([O-])CC([S-])C(=O)[O-].[Au+].[Na+].[Na+]` (stereo not given), -7.82% (inactive).
As to `CC#CCC(C)[C@H](O)/C=C/[C@@H]1[C@H]2c3cccc(CCCC(=O)O)c3O[C@H]2C[C@H]1O` (stereo not given in full), the max response was -28.3% (inactive).
For the molecule `COc1cc2[nH]c(C)c(CCN3CCN(c4ccccc4)CC3)c2cc1OC`, the max response is -9.43% (inactive).
The same measure, in the same setting: under `C[C@@H]1C[C@H]2C3C[C@H](F)C4=CC(=O)C=CC4(C)[C@@]3(F)[C@@H](O)CC2(C)[C@@]1(O)C(=O)COC(=O)C(C)(C)C` (stereo not given in full) stands 27.2% (inactive); under `O=C(CO)[C@@H](O)[C@H](O)[C@H](O)CO`, -8.15% (inactive); under `CCCCCCCCCCCCCCCC(=O)OC/C=C(C)/C=C/C=C(C)/C=C/C1=C(C)CCCC1(C)C`, -13.6% (inactive).
With `CCn1c(=O)c(-c2ccc(-c3cncs3)cc2Cl)cc2cnc(Nc3ccc(N4CCN(C)CC4)cc3)nc21`, the Potency was 10.3 µM (active).
Regarding `O=C(c1ccccc1)c1c(O)cc(O)cc1O[C@@H]1O[C@H](CO)[C@@H](O)[C@H](O)[C@H]1O`, the max response was 2.63% (inactive).
For the molecule `CC(NC(=O)Cc1cc(F)cc(F)c1)C(=O)NC1C(=O)N(C)c2ccccc2-c2ccccc21` (stereo not given), the Potency is 16.4 µM (active).
For the molecule `COC(C)=O`, the max response was -9.47% (inactive).
As to `CO[C@H]1[C@@H](O)[C@H](N)[C@@H](O[C@H]2O[C@H]([C@H](C)N)CC[C@H]2N)[C@H](O)[C@@H]1N(C)C(=O)CN`, the max response is -19.3% (inactive).
Same read-out and setting: under `CC(=O)OC[C@H]1O[C@@H](O[C@H]2[C@H](O)[C@@H](OC(=O)c3ccccc3C(=O)O)[C@H](O)O[C@@H]2COC(C)=O)[C@H](O)[C@@H](OC(=O)c2ccccc2C(=O)O)[C@@H]1O` stands -12.2% (inactive); under `c1cnc2cc3c(cc2n1)[C@@H]1CNC[C@H]3C1`, -10.7% (inactive); under `O=P(O)(O)C(O)(Cc1cnc2ccccn12)P(=O)(O)O`, -1.58% (inactive).
On the same count and under the same terms, under `NCCCC[C@H](NC(=O)[C@@H]1CCCN1C(=O)[C@@H]1CSSC[C@H](N)C(=O)N[C@@H](Cc2ccccc2)C(=O)N[C@@H](Cc2ccccc2)C(=O)N[C@@H](CCC(N)=O)C(=O)N[C@@H](CC(N)=O)C(=O)N1)C(=O)NCC(N)=O` stands -12.7% (inactive).

These data come from PubChem BioAssay (NCATS).
